Among the data in PubChem BioAssay AID504834 (National Center for Advancing Translational Sciences (NCATS), 2011) are Potency values, retold here.

The whole screen tested about 320,000 compounds, of which about 22,000 (6.9%) were called active. About 27% were inconclusive and are not listed. Calls come from the whole dose curve; as a rule, active = well fitted inhibition curve with a large enough effect; inconclusive = small, poorly fitted or top-dose-only effect, or another doubt; inactive = no such curve, though single readings can be large or run the other way. The entries come from a sample that favours actives as a whole. A call without a number means that no potency is given here.
Potency is the fitted concentration of half-maximal effect.

The nature of the experiment: Primary qHTS for delayed death inhibitors of the malarial parasite plastid, 96 hour incubation. Conditions: P. falciparum luciferase reporter growth; series mostly up to 28.7 µM. In outline: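 Cell-based qHTS: luciferase-tagged P. falciparum in erythrocytes (2% hematocrit, 0.05% parasitemia final) incubated with compounds for 96 hours, 37 C, 5% CO2; luciferase detection reagent then added and luminescence measured.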
As to `CC(NCc1cccs1)C(=O)Nc1cc(Cl)cc(Cl)c1` (configuration not stated), the Potency entry is “inactive”.
For `O=C(CN(c1ccc2c(c1)OCCO2)S(=O)(=O)c1ccccc1)Nc1ccc2c(c1)OCO2` the value was “inactive”; for `Cc1nc(N2CCN(c3ccccn3)CC2)c2c(C)c(C(=O)Nc3ccc(F)cc3)sc2n1`, 4.15 µM (active).
Turning to `OCC[C@H]1C[C@H](O)[C@@H](O)[C@]2(Cc3ccccc3CO2)O1`, the Potency entry is “inactive”.
The value for `CCSc1nc(O)c(C(c2cccc(OC)c2)c2c(O)nc(SCC)[nH]c2=O)c(=O)[nH]1` was “inactive”; that for `CCCCn1c(SCc2ncc(-c3ccccc3)o2)nc2cc(S(N)(=O)=O)ccc21` was 14.7 µM (active); that for `Cc1cc(=O)oc2ccc(OCC(=O)O)cc12` was “inactive”.
For `Cc1ccc(N2CC(C(=O)Nc3ccc(S(=O)(=O)N4CCCC4)cc3)CC2=O)cc1C` (configuration not stated) the value was “inactive”.
The value for `O=C(O)C(c1ccccc1)N1C(=O)/C(=C\c2ccc(-c3cccc(Cl)c3)o2)SC1=S` (configuration not stated) was “inactive”.
Take `COc1ccc(OC)c(S(=O)(=O)N(C)CC(=O)N2CCN(c3ccccc3)CC2)c1`: the Potency entry is “inactive”.
For `CC(=O)Nc1ccc(N2C(=O)C3C4C=CC(CC4)C3C2=O)cc1` (configuration not stated) the value was “inactive”.
The value for `O=[N+]([O-])c1cc(S(=O)(=O)CCCN2CCOCC2)ccc1F` was 10.4 µM (active); that for `O=C(C1CCN(S(=O)(=O)c2ccc(Br)s2)CC1)N1CCN(C2CCCCC2)CC1` was 4.65 µM (active); that for `O=C(CN1CCN(S(=O)(=O)c2ccc(Cl)s2)CC1)N1CCCCC1` was “inactive”.
For `O=C(Nc1ccccn1)C1CCN(S(=O)(=O)c2ccccc2)CC1` the value was “inactive”.
`CCOC(=O)c1[nH]c2ccc(OC)cc2c1NC(=O)CCN1CCN(Cc2ccccc2)CC1`: the Potency result was “inactive”.
Consider `NC(=O)c1c(NC(=O)c2ccccc2)sc2c1CCCC2`, for which the Potency entry is “inactive”.
`CCc1[nH]nc(C(=O)N2CCCC(CO)(Cc3ccc(F)cc3F)C2)c1C` (configuration not stated): the Potency entry is “inactive”.
`CC(CC(=O)N1CCN(c2ccccc2)CC1)c1ccccc1` (configuration not stated): the Potency result is “inactive”.
Take `O=C(Nc1nccs1)C1CCN(S(=O)(=O)c2ccc(Cl)c(C(F)(F)F)c2)CC1`: the Potency was 13.1 µM (active).
As to `O=C(NC1CCCC1)c1cc(-c2ccccc2)on1`, the Potency entry was “inactive”.
Take `CCOC(=O)CC1COCCN1C(=O)c1cc(COc2ccc(F)c(F)c2)on1` (configuration not stated): the Potency entry was “inactive”.
The value for `N#Cc1cccc(NC(=O)C2CCCN(C(=O)c3ccc(Cl)cc3)C2)c1` (configuration not stated) was 9.28 µM (active); that for `CCO[C@H]1OC(C(=O)N2CCOCC2)=C[C@@H](c2ccc3c(c2)OCO3)[C@@H]1CCCO` was “inactive”.
As for `CN(c1ccc(OCC(=O)O)cc1)S(=O)(=O)c1ccc2ccccc2c1`, the Potency entry was “inactive”.
The value for `NS(=O)(=O)c1cccc(NC(=O)CN2CCCc3ccccc32)c1` was “inactive”; that for `CCN(CC)S(=O)(=O)c1ccc(N2CCOCC2)c(C(=O)O)c1` was “inactive”; that for `O=C(CSc1c2c(nc3ccc(Cl)cc13)CCCC2)NCc1ccco1` was 9.28 µM (active).
Take `O=C(O)CCC(=O)N(Cc1ccccc1)Cc1ccccc1`: the Potency entry was “inactive”.
With `CCOc1ccc(/C=C(/NC(=O)c2ccccc2)C(=O)NCCC(=O)O)cc1`, the Potency result was “inactive”.
For `CC(=O)CC[C@@H](C)O[C@@H]1OC(C)[C@H](O)CC1O` (some centres not stated) the value was “inactive”.
For `Cc1cccc(CCNC(=O)Cn2ncc3c([nH]c4ccc(C)cc43)c2=O)c1` the value was “inactive”; for `Cc1ccc(S(=O)(=O)N(C)CC(=O)OCC(=O)Nc2ccccc2)cc1`, “inactive”.
For `O=c1c(-c2cccc(Cl)c2)c[nH]n1-c1ccccc1` the value was 7.38 µM (active).
As for `CCc1c(C)nc(SCC(=O)NC2CCCC2)[nH]c1=O`, the Potency result is “inactive”.
With `COc1ccccc1C(=O)NC(=O)COC(=O)C1CC1`, the Potency entry is “inactive”.
As for `c1ccc(-c2ccc(OCCN3CCOCC3)cc2)cc1`, the Potency entry was “inactive”.
Regarding `COCCCNC(=O)C1CC(=O)N(CCc2ccc(F)cc2)C1` (configuration not stated), the Potency entry was “inactive”.
The value for `CC(OC(=O)c1cc2ccccc2o1)C(=O)Nc1ccc(N2CCOCC2)cc1` (configuration not stated) was “inactive”.
For the compound `COCCN1C(=O)C(=O)/C(=C(/O)c2ccc(S(=O)(=O)N3CCOCC3)cc2)C1c1ccc(O)c(OC)c1` (configuration not stated), the Potency entry is “inactive”.
The value for `CCOC(=O)c1c(CC(C)C)csc1/N=C/C1=C(O)CCCC1=O` was “inactive”.
The value for `CCN(CC)S(=O)(=O)c1ccc(N2CCOCC2)c(NC(=O)C(C)Oc2ccc(F)cc2)c1` (configuration not stated) was 14.7 µM (active); that for `CCc1c(C)nc(N)n2c(SCC(=O)NC3CCCCC3)nnc12` was “inactive”.
The value for `Cc1ccc2nc(-c3ccncc3)cc(C(=O)Nc3ccc4c(c3)OCCO4)c2c1` was “inactive”; that for `COc1ccc(NC(=O)c2cc(-c3ccc(C)cc3)on2)cc1` was “inactive”.
As to `O=C(NCc1ccco1)c1cc(-c2cccnc2)nc2ccc(Cl)cc12`, the Potency entry is “inactive”.
For `COc1ccc(N2CCN(C(=O)CSc3nc4cc(OC)c(OC)cc4cc3C#N)CC2)cc1` the value was “inactive”.
As for `COc1ccc2[nH]c(=O)c(CN(CC3CCCO3)C(=O)Nc3ccccc3)cc2c1` (configuration not stated), the Potency result is “inactive”.
The value for `CCCOc1ccc(NC(=O)C2CCCNC2=O)cc1` (configuration not stated) was “inactive”; that for `Cc1ccc2c(c1)N(CC(=O)N1CCOCC1)C(=O)CO2` was “inactive”; that for `Cc1ccc(CN(CC(=O)NC2CCCCC2)C(=O)c2csnn2)cc1` was “inactive”.
Consider `COc1ccccc1N1CCN(C(=O)c2c(-c3c(Cl)cccc3Cl)noc2C)CC1`, for which the Potency result was “inactive”.
Consider `CCOc1ccc(NC(=O)CN(C)C(=O)CSc2ccccc2)cc1OCC`, for which the Potency entry is “inactive”.
In the case of `COc1cccc(OCc2cc(/C=N/NC(=O)c3nc(Cl)c(Cl)c(N)c3Cl)ccc2OC)c1`, the Potency was 13.1 µM (active).
`CCc1nc(Nc2ccc(NC(C)=O)cc2)c2oc3ccccc3c2n1`: the Potency result was “inactive”.
The value for `O=C(Cc1cccs1)N(CC1CCCO1)C1(C(=O)NC2CCCCC2)CCCCC1` (configuration not stated) was “inactive”; that for `O=C(c1cc2ccccc2o1)N1CCN(S(=O)(=O)c2ccc(Cl)s2)CC1` was 11.7 µM (active).
For `C[N+](C)(C)CCNC(=O)c1cc[n+](Cc2ccccc2)c(/C=N/O)c1`, the Potency result was “inactive”.
For `Cc1c(NC(=O)Nc2ccccc2)cccc1[N+](=O)[O-]` the value was “inactive”; for `CSc1nc2ccc(S(=O)(=O)N3CCc4ccccc43)cc2s1`, “inactive”; for `Cc1ccc(CSc2nsc(C)c2C#N)cc1`, “inactive”.
For `CCCCn1c(SCC(=O)N2CCC(C(=O)OCC)CC2)nc2cc(S(N)(=O)=O)ccc21` the value was 13.1 µM (active); for `O=C(OCC(=O)N1CCc2ccccc21)C1CCCN1S(=O)(=O)c1ccc(Cl)cc1` (configuration not stated), “inactive”.
Turning to `Cn1c(=O)cc(SCC(=O)N2CCN(C(=O)c3ccco3)CC2)c2ccccc21`, the Potency entry is “inactive”.
For `O=C(c1ccc(Cl)cc1)N1N=C(c2ccccn2)CC1(O)C(F)(F)F` (configuration not stated) the value was 6.57 µM (active).
With `CCC(CC)C(=O)Nc1cccc(C(=O)N2CCCC2)c1`, the Potency is 8.28 µM (active).
For `CCCCn1c(SCC(=O)N2CCCC2=O)nc2cc(S(N)(=O)=O)ccc21` the value was “inactive”; for `COc1ccc(C(=O)NC2=NCCS2)c(OC)c1`, “inactive”.
The value for `COc1ccc(Nc2ccc([N+](=O)[O-])cn2)cn1` was “inactive”.
For `CC1(C)CC(=O)C=C(c2ccc3ncccc3c2)C1` the value was “inactive”; for `N#CCCN1CCN(S(=O)(=O)c2ccc(S(=O)(=O)NC3CCCCC3)cc2)CC1`, 8.28 µM (active).
On to `Cc1ccc(N2C(=O)C3C4C=CC(CC4)C3C2=O)cc1Br` (configuration not stated), for which the Potency result is “inactive”.
Take `Cc1ccc(CNC(=O)C2CCCN2S(=O)(=O)c2ccc3c(c2)C(C)(C)C(=O)N3C)cc1` (configuration not stated): the Potency was 1.47 µM (active).
Turning to `Cc1ccc(-c2nc3c(cnn3-c3ccccc3)c(=O)o2)cc1`, the Potency result was “inactive”.
The value for `Cc1ccc2c(c1)N(CC(=O)N1CCCC(C)C1)C(=O)CO2` (configuration not stated) was “inactive”; that for `CCC(=O)Nc1cccc(NC(=O)c2cccnc2)c1` was 13.1 µM (active); that for `COc1cccc(N(C(=O)C2COc3ccccc3O2)C(C(=O)NC2CCCCC2)c2ccc(O)cc2)c1` (configuration not stated) was “inactive”.
For `CC1=C(C(=O)OC(C)(C)C)C(c2ccc(Br)cc2)NC(=O)N1CCCC(=O)O` (configuration not stated) the value was “inactive”; for `Cc1cc(OCC(=O)N2CCN(c3ncccn3)CC2)ccc1Cl`, “inactive”; for `CCC(C)(C)NC(=O)CN(C(=O)CCC(=O)Nc1nccs1)c1ccc2c(c1)OCO2`, “inactive”.
On to `COc1ccc2ccn(C)c2c1`, for which the Potency result was “inactive”.
For `O=S(=O)(NCCc1ccccc1)c1ccccc1` the value was “inactive”; for `CC(C)c1nc2sc3c(c2c(=O)n1N)CC(C)(C)OC3`, 4.65 µM (active).
The value for `C=CCNC(=S)NNC(=O)c1ccc(Br)o1` was “inactive”; that for `CCOc1cc2[nH]c(=S)n(Cc3ccc(C(=O)N4CCN(C)CC4)cc3)c(=O)c2cc1OCC` was “inactive”.
For `Cc1ccc(C(=O)OC(C)CN2CCOCC2)cc1` (configuration not stated) the value was 5.86 µM (active).
`Cn1nc(-c2ccccc2)c(CO)c1Sc1ccccc1`: the Potency entry is “inactive”.
The value for `CCOc1ccc(C(=O)Nc2c3c(nn2-c2ccccc2)CS(=O)(=O)C3)cc1` was “inactive”; that for `O=C(CCN1C(=O)C2C3CCC(C3)C2C1=O)Nc1ccc(Cl)cc1Cl` (configuration not stated) was 7.38 µM (active); that for `Cc1ccccc1OCC(=O)Nc1nnc(S(=O)(=O)N2CCCC2)s1` was “inactive”.
For `COC(=O)C1(O)CC(C(C)C)=NN1C(=O)c1ccc(Cl)cc1` (configuration not stated) the value was “inactive”.
For `CCOc1ccc2[nH]c(C(=O)N/N=C/c3cccc(OC)c3OC)cc2c1` the value was “inactive”.
With `Cc1c(OC(C)C(=O)NCC2CCC(C(=O)O)CC2)ccc2c1oc(=O)c1ccccc12` (configuration not stated), the Potency is 13.1 µM (active).
For `CCCCCCOC(=O)NCC(O)c1ccccc1` (configuration not stated) the value was “inactive”.
Take `Cc1ccc(CN(C)Cc2cc(=O)oc3cc(C)c(Cl)cc23)cc1`: the Potency result was “inactive”.
Regarding `CCOC(=O)Cn1c(SC)nc2sc3c(c2c1=O)CC(C)(C)OC3`, the Potency result is “inactive”.
The value for `Cc1ccc(S(=O)(=O)NNC(=S)NC(C)(C)C)cc1` was “inactive”.
Consider `Cn1c(N2CCOCC2)c(C=O)c2ccccc21`, for which the Potency result was “inactive”.
Regarding `FC(F)(F)c1ccnc(Oc2ccc(C3=NCCS3)cc2)c1`, the Potency entry was “inactive”.
For `Cc1ccc(OCC(=O)N/N=C/c2ccncc2)cc1` the value was “inactive”; for `CCOc1ccc2sc(NS(=O)(=O)c3ccc(N)cc3)nc2c1`, “inactive”.
The value for `O=C(Nc1ccc2c(c1)OCO2)C1CC1(Cl)Cl` (configuration not stated) was “inactive”; that for `COc1ccc(C(C(=O)NC2CCCCC2)N(C(=O)CCl)c2ccccc2Cl)cc1` (configuration not stated) was 0.294 µM (active); that for `COc1ccc(CNc2nnnn2C)cc1` was “inactive”.
Take `Cc1ccccc1NC(=S)N(CCCN1CCOCC1)Cc1cccs1`: the Potency was 3.7 µM (active).
The value for `Cc1nn(-c2ccccn2)c2c1C(c1ccncc1)C1=C(CC(C)(C)CC1=O)N2` (configuration not stated) was 5.86 µM (active).
For `CN1C(C(=O)NCc2ccco2)CC2Cn3c(nc4ccccc43)C21` (configuration not stated) the value was “inactive”.
